Measurements reported in ChEMBL document CHEMBL3988442, “University of Dundee, Small-Polar-MMV Screening Library” (2021).
About 13,000 (27%) of roughly 48,000 compounds showed an effect of 50% or more. The list shows a part of the results.

These molecules were tested on Wolbachia pipientis (assay: Anti-Wolbachia Cell-Based Screen). Conditions: 5 µM.
Format: functional
Parameters: scale not given: in the data most compounds retested in dose-response had high values

Compound	Percent Effect [%]
COCCNc1ncc(-c2cccc(OC)c2)c(-c2nccn2C)n1	73.04
COc1nn(C)c2c1CCCN(C(=O)c1cccc3cccnc13)C2.O=C(O)C(F)(F)F	97.34
O=C1OCCC1N1CCN(c2cnccn2)CC1 (configuration not stated)	-13.03
CCCS(=O)(=O)Nc1ccc2c(c1)OCC(C)(C)C(=O)N2C	-9.167
COCCC(=O)N1CCc2c(CNc3ncccn3)cncc2C1.Cl	-6.28
N[C@@H]1CC[C@@H]1NC(=O)c1ccccc1OC(F)(F)C(F)F	-9.663
CC(C)C(=O)NC1CCN(CCO)CC1	-14.55
O=C(NC[C@H]1CC[C@H](c2ccnc3ncnn32)CC1)C1CC1	132.8
CC(=O)N1CCCC2(C1)CN(C(=O)C1CCCCC1)CCO2 (configuration not stated)	-22.57
CN(Cc1ccncc1)Cc1nccn1Cc1ccccc1	10.06
Cc1nnc(CN(C)Cc2nc3c(s2)CCCC3)o1	-39.73
CCn1ccnc1CN1CCC(Oc2cccc(F)c2)(C(=O)O)CC1	-6.452
Cc1cc(CN2CCN(C(c3ccccc3)c3ccccc3)CC2)no1	-4.667
CCC(CC)CNCC1(S(C)(=O)=O)CCOCC1	-4.414
CCOc1ccc(NC(=O)c2[nH]c(C)cc2C)cc1CO	-6.246
CC(CCc1ccc(O)cc1)NC1CCN(S(C)(=O)=O)CC1 (configuration not stated)	7.002
O=C(c1ccc(F)cc1F)N1C[C@H]2CC[C@@H]1CN(Cc1ccccc1)C2	-4.594
COC(=O)N1CCCN(C(=O)NC2CCc3ccccc3C2)CC1 (configuration not stated)	-2.418
Cc1cccc2cc(CN3CCC(N4CCOCC4)CC3)c(=O)[nH]c12	-9.486
COc1ccc(C(C(=O)O)N(C)Cc2c(C)nn(C)c2C)c(C)c1 (configuration not stated)	108.6
CC1CN(c2ccc(CNC(=O)NCCO)cn2)CCO1 (configuration not stated)	-1.494
COc1cccc(S(=O)(=O)CCN2CCCC2c2ccc[nH]2)c1 (configuration not stated)	-2.252
Cc1ccc(-c2csc3c(=O)[nH]c(N4CCCC(C(=O)O)C4)nc23)cc1 (configuration not stated)	13.24
CCC1CN(C)c2ccccc2CN1C(=O)c1c[nH]c(=O)cc1C (configuration not stated)	123.4
N#CC(NC(=O)CCC1CCC1)c1cnn(-c2ccccc2)c1 (configuration not stated)	1.369
COc1cc(N2CCCC(c3nccn3CCN(C)C)C2)nc(N)n1 (configuration not stated)	-7.598

Compound	Percent Effect [%]
CC(=O)N1CCN(C(=O)CCc2cc(Br)cs2)CC1	-5.733
O=C(c1ccc[nH]1)N1Cc2nccn2CC(COc2cccnc2)C1 (configuration not stated)	86.9
O[C@@H]1CN(Cc2cccnc2)C[C@H]1Oc1ccccc1	103.4
COC(=O)N1CCCC(C(=O)Nc2ccccc2CN2CCCC2)C1 (configuration not stated)	22.7
CC(C)OC(=O)N1CCC(Nc2ncc(Br)cn2)CC1	-1.588
c1ccc(O[C@H]2COCCN(CC3CC3)C2)cc1	-13.37
Cc1ccc(OCCC(=O)NC2CC(=O)N(C)C2)cc1C (configuration not stated)	-10.49
COCCNC(=O)NC1(c2nc(-c3ccncc3)no2)CCCCC1	-5.967
O=C(CCc1nnc2ccccn2c1=O)NCc1cccnc1	121.1
NCC1Cc2cc(-c3cnccn3)cc(Cl)c2O1 (configuration not stated)	3.613
O=C(CCS(=O)(=O)C1CCCC1)NCCc1cccnc1	3.812
c1csc(-c2cc(CN3CCN(c4nccs4)CC3)no2)c1	7.977
Cc1nn(C)c(Cl)c1C1CCCN1CC(=O)NCc1ccco1 (configuration not stated)	93.09
COc1ccc(-c2noc([C@@H]3C[C@@H](O)CN3C3CCN(C)CC3)n2)cc1	-10.46
COCCN(C)C(C)c1cccc(S(N)(=O)=O)c1 (configuration not stated)	128.5
Cc1ccc(CN2CC[C@H]3[C@H](CC(Cn4cccn4)N3C)C2)s1.O=C(O)C(F)(F)F.O=C(O)C(F)(F)F.O=C(O)C(F)(F)F (some centres not stated)	96
COc1ccc(N(C)C(=O)c2cccc(S(C)(=O)=O)c2)cn1	-2.349
Cc1nc(C(=O)N2CCN(c3ccc(Cl)c(Cl)c3)CC2)cs1	99.9
O=C(Cn1nc2c(cc1=O)CCCC2)NC(C(=O)O)c1ccccc1 (configuration not stated)	110.7
COCC1CN(Cc2cccnc2)Cc2nnn(CC3CC3)c21.O=C(O)C(F)(F)F.O=C(O)C(F)(F)F (configuration not stated)	-2.73
O=C(CCC1CCCC1)NCc1nnc2ccccn12	1.32
Cc1ccc(C(NC(=O)CN2CCc3cncnc3C2)C2CC2)cc1 (configuration not stated)	0.6852
CCc1nc2ccccc2c(=O)n1CC1(O)CCNCC1.Cl	113.9
CCCc1ccc(CN2CCN(C(=O)CC(C)C)[C@@H]3CS(=O)(=O)C[C@@H]32)o1	-2.422
CCOc1nc2cccnc2n(CC(=O)NCCOC)c1=O	-3.624
COc1ccc(CN[C@@H]2CO[C@H](CNC(=O)N3CCOCC3)[C@H]2O)cc1	3.527

Compound	Percent Effect [%]
N#Cc1ccnc(N2CCN(CC(O)c3ccc(F)cc3F)CC2)c1 (configuration not stated)	-23.85
Cc1cc(C(=O)N2CCCC2c2nc(O)cc(C(C)C)n2)on1 (configuration not stated)	118.7
Cc1nc(NC(=O)CCN2C(=O)c3ccccc3NC2C(C)C)sc1C (configuration not stated)	126.1
Cc1ccccc1CNC(=O)Cc1c(C)nc2cc(=O)[nH]n2c1C	1.807
CCC(Nc1ncnc2sc(C(=O)O)c(C)c12)c1ccnn1C (configuration not stated)	-0.5167
CN(C(=O)c1ccc(C#N)cc1)C1CCN(c2ccccn2)CC1	4.986
CC(C)c1nnc(CN2CCN(C(C)c3nc(C4CC4)no3)CC2)o1 (configuration not stated)	138.5
Cc1nc(S(=O)(=O)N2CCc3[nH]nc(CCC(C)C)c3C2)cn1C	14.04
CCc1cc(N2CCCNCC2)n2nc(C)c(C)c2n1	3.882
Cn1cccc1C(=O)N1CCc2ncnc(N3CCOCC3)c2CC1	-2.151
CCOc1ccc(-c2ccnc(CC)n2)cc1C(=O)O	-9.54
CS(=O)(=O)N1CCc2[nH]cnc2C12CCN(C(=O)c1ccccc1)CC2	-3.54
CC1CCN(C)c2ccccc2N1C(=O)c1ccnc(-n2cncn2)c1 (configuration not stated)	-2.842
CN(C)C(=O)N1CCN(C(=O)c2ccccc2)CC2(CNC(=O)C2)C1 (configuration not stated)	9.343
COCCN1CCC(NCc2cccnc2)C1 (configuration not stated)	-0.4239
CSc1ccc(CN(C(=O)c2cc(C)[nH]c(=O)c2)C2CC2)cc1	12.75
CC(C)(C)NC[C@@H]1CCC[C@@H]2CN(Cc3csnn3)C[C@@H]21.O=C(O)C(F)(F)F.O=C(O)C(F)(F)F	1.989
COCCCNC(=O)c1c[nH]c2ccc(OC)cc12	-17.1
COc1ccc(NC(=O)Cn2nc(C)c(C)cc2=O)c(OC)c1	-17.24
COc1ccccc1NC(=O)CSC1CCc2ccccc2NC1=O (configuration not stated)	14.42
CC(C)c1noc(CN2CCCC2c2noc(C(C)C)n2)n1 (configuration not stated)	108.9
COC(C)c1noc(CN(C)c2nccnc2C#N)n1 (configuration not stated)	3.907
Cc1ccc(C)c(OCc2cc(C(=O)N(C)CC(O)CO)no2)c1 (configuration not stated)	-202.7
COC(=O)CCN1CCCC1c1cccc2c1OCCO2 (configuration not stated)	6.335
NC(=O)C1CCN(C(C(=O)O)c2ccc(Cl)c(C(F)(F)F)c2)CC1 (configuration not stated)	-1.554
O=C(Cn1cc(Cl)cn1)N1CCNC1=O	95.03

Compound	Percent Effect [%]
c1cc(C2CCN(c3cnccn3)CC2)ncn1	111.8
CCn1cnnc1CNC(=O)NCC(C)(CC)N1CCOCC1 (configuration not stated)	-7.317
O=C(NCCc1ccc(Cl)cc1)c1coc(CN2CCOCC2)c1	-3.788
O=C(CC1CCC2(CC1)CCN(Cc1ccncc1)CC2)N1CCCC1.O=C(O)C(F)(F)F	108.9
COc1cccc(NC(=O)NC(C)(C)c2noc(C)n2)c1	-4.672
Cc1ccnc(N2CCCC(c3noc(C(C)C)n3)C2)n1 (configuration not stated)	19.69
CCC(=O)N1CCC(c2nc(N3CCCCC3)ncc2S(C)(=O)=O)CC1	129
C[C@@H]1CN(C(=O)c2ccc(Br)cc2F)CC(C(N)=O)O1 (some centres not stated)	-4.259
CN(c1ncnc2c1CCC2)C1CCCN(c2cccnn2)C1 (configuration not stated)	4.941
CC(C)C(=O)N1CCC(CNc2nc(C(C)C)nc3c2cnn3C)CC1	-5.658
COCCn1ccc2c(NC(=O)c3n[nH]c4c3CCC4)cccc21	97.48
CNC(=O)[C@@H]1COC[C@H]2CN(C(=O)c3ccc(C)c(C)c3)C[C@H]21	-0.6496
Cc1nc2c(c(NC3CC3)n1)CCN(C(=O)CCO)CC2.O=C(O)C(F)(F)F	-1.283
O=C(O)C(F)(F)F.O=S(=O)(C1CC1)N1CC[C@H](OCC2CC2)[C@@H]1Cc1cccnc1	-0.6171
CCOCc1cncc2c1CCN(S(=O)(=O)c1ccccc1)C2	-7.612
Cn1c(C2CC2)nc2c1CCN(CCOc1ccc(C#N)cc1)C2	-1.848
O=C(CN1CCCS1(=O)=O)Nc1ccc(OC2CCCC2)c(Cl)c1	-10.49
COCCCN1CCCN(C(C)c2nc(C3CC3)no2)CC1 (configuration not stated)	-0.2305
COCCc1noc(CN2CCCC2Cn2cccn2)n1 (configuration not stated)	82.73
Cc1cc(CNC(=O)c2ccc(C(C)N3CCCCC3)o2)[nH]n1 (configuration not stated)	-3.545
COc1cc2[nH]c(C(=O)O)cc2c(OC)c1C	98.44
COc1ccc(-c2nc3c([nH]2)CCNC3C(=O)O)c2ccccc12 (configuration not stated)	-1.412
Cc1cc(C(=O)N2CCCC(n3nc(C)cc3C)C2)on1 (configuration not stated)	6.311
Cc1nn(C)c(N(C)C)c1CNCC(O)c1ccccc1 (configuration not stated)	-19.87
